High-throughput results (PubChem)
In the library only some 8% were active in any assay of this set; here they are far more common.
MARV entry inh = inhibitors of Marburg virus binding or cell entry; Marburg virus pseudotyped entry inhibition, cell reporter; hit rate 1.8% among 300,000; AID 540276; Potency, µM (series often up to 37.8 µM), for inactives: at the highest dose activity change, negative = inhibition, hits mostly inhibitors; calls by dose curve; tested in HEK293 cells; further: potency means the concentration at half of the fitted maximal effect; on the % scale 0 is the no-effect control and ±100 the full control effect
HCMV inh = human cytomegalovirus inhibition; HFF cells, HCMV-luciferase reporter, 72 h; stronger effect = lower value; activity change, negative = inhibition, % at 57.5 µM; hit rate 4.5% among 410,000; AID 1259415; in the data active means activity change below about -60%; inconclusive means no clear call, values can overlap the other calls; inactive means above about -39%; further: on the % scale 0 is the no-effect control and ±100 the full control effect
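Two compound doses tested in HFFs infected with HCMV-luciferase, MOI 1 PFU/cell, 72 h at 37C. Lysate luminescence read with OneGlo; data normalized against buffer-only and 10uM Salinomycin inhibitor controls.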
HCV inh = inhibitors of hepatitis C virus infection; Huh7.5.1 HCVcc-Cre infection, luciferase reporter, 44 h; Potency, µM (highest dose often 41.8 µM), for the others: at the top dose activity change, negative = inhibition, hits mostly inhibitors; hit rate 3.4% among 340,000; AID 651820; active means well fitted inhibition curve with a large enough effect; inconclusive means small, poorly fitted or top-dose-only effect, or another doubt; inactive means no such curve, though single readings can be large or run the other way; further: potency means the concentration at half of the fitted maximal effect; on the % scale 0 is the no-effect control and ±100 the full control effect
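Infectious HCV cell culture screen: compound-treated cells (1,000/well, pre-plated 4 h) are infected with HCVcc-Cre at roughly 0.5 moi and grown 44 h. Infection is quantified by luciferase signal after 15 min substrate incubation at room temperature.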
FMDV antiviral = antivirals against foot and mouth disease virus | FMDV antiviral cell-based qHTS | Potency, µM (doses to about 57.9 µM), without a hit: at the highest dose activity change, negative = inhibition, hits mostly inhibitors | hit rate 1.2% among 410,000; calls by dose curve; tested in HEK293T cells; further: read-out not given here; potency means the concentration at half of the fitted maximal effect; on the % scale 0 is the no-effect control and ±100 the full control effect; nearly all actives have a fitted effect of over 45% in size
LASV entry inh = blocks Lassa virus binding to or entry into cells; Lassa virus pseudotype entry inhibition, cell reporter; Potency, µM (top dose mostly 37.9 µM), without a hit: at the highest dose activity change, negative = inhibition, most hits filed as inhibitors; AID 540256; hit rate 1.2% among 300,000; calls by dose curve; tested in HEK293 cells; further: potency means the concentration at half of the fitted maximal effect; on the % scale 0 is the no-effect control and ±100 the full control effect; nearly all actives have a fitted effect of over 50% in size
SARS PLpro yeast = blocks SARS-CoV papain-like protease in a yeast assay; S. cerevisiae expressing SARS-CoV PLpro, growth rescue; AID 485353; hit rate 0.19% among 330,000; Potency, µM (doses to about 32.9 µM), without a hit: at the top dose activity, positive = growth rescue, actives largely listed as activators; calls by dose curve; further: potency means the concentration at half of the fitted maximal effect; 0% is about no effect; nearly all actives have a fitted effect of over 55% in size
* hit, by the source's call; u = inconclusive; x = not tested or not shown; + = active, no number; [ ] = remark or other dose.

SMILES	MARV entry inh	HCMV inh	HCV inh	FMDV antiviral	LASV entry inh	SARS PLpro yeast
O=C(Nc1ccn(-c2ccccc2)n1)c1ccc(Cl)cc1	u	-34	7.1µM*	-18%	-4%	-37%
O=C(CC[C@H]1O[C@@H](n2cnc3c(NC(=O)c4ccccc4)ncnc32)[C@H](O)[C@@H]1O)NCc1cccc2ccccc12	x	-64*	x	-16%	x	x
Cc1ccc(-c2cn3nc(N4CCCC(C(=O)NCc5ccc(F)cc5)C4)sc3n2)cc1 (stereo not given)	x	0	x	-2%	u	x
O=C(Nc1ccncc1)c1ccc(Cl)c(S(=O)(=O)N2CCCC2)c1	u	-71*	u	-9%	-9%	-5%
CCCN1C(C)C(C(=O)OCC)=CN(Cc2ccc(Br)cc2)S1(=O)=O (stereo not given)	x	-36	u	u	x	-34%
CSc1nc(N)nc2c1ncn2CC(=O)N1CCN(Cc2c(C)cc(C)cc2C)CC1	x	-30	1.4µM*	u	x	1%
CC[n+]1c(/C=C/c2c[nH]c3ccccc23)ccc2cc(C)ccc21	u	-99*	4.5µM*	13µM*	u	-9%
Cc1oc(-c2cccs2)nc1CSCC(=O)NC1CC1	20%[46.1 µM]	-2	19%	-13%	0%	4%
CCN(C(=O)c1cn(CC(C)C)c(=O)c2cc(OC)c(OC)cc12)c1cc(OC)ccc1OC	-7%[46.1 µM]	-28	x	-7%	-11%[46.1 µM]	x
COc1ccc2c3c([nH]c2c1)[C@@H](CO)N(C(=O)CC1CC1)CC31CCN(Cc2ccncc2)CC1	x	-74*	x	x	x	x
COc1cccc(-n2cc(C(=O)Oc3cccc(C(F)(F)F)c3)c3ccccc3c2=O)c1	x	-14	x	-23%	15%[46.1 µM]	x
CCc1nc(C)c(C(=O)N2CCCC(C(=O)Nc3cccc(-c4cccc(C)c4)c3)C2)o1 (stereo not given)	u	8	11µM*	4%	u	-10%
COc1cccc(-c2ccc(NC(=O)C3CCCN(CCCn4cccn4)C3)cc2)c1 (stereo not given)	u	-29	u	35µM*	u	-1%
Cc1cccc(N(C)S(=O)(=O)c2nnc(NC(=O)C(C)(C)C)s2)c1	x	23	x	-16%	9%[46.1 µM]	x
CCc1ccccc1NC(=O)Nc1nnc(N(C)Cc2ccccc2)s1	8%[46.1 µM]	10	x	-11%	12%[46.1 µM]	x
CC1C(=O)N(Cc2cn(CCC3OCCCO3)nn2)CCS(=O)(=O)N1Cc1ccc(-c2ccc(Cl)cc2)cc1 (stereo not given)	x	u	x	11µM*	x	x
O=C(NCC1CCN(Cc2cccc(Cl)c2)CC1)Nc1ccccc1Cl	u	11	u	-18%	26%[46.1 µM]	-1%
CCCCN(Cc1cc2ccccc2[nH]c1=O)C(=O)c1cccc(Cl)c1	-20%[46.1 µM]	-35	x	u	-10%[46.1 µM]	x
O=C1CS(=O)(=O)C2(C(=O)N(Cc3ccc(F)cc3)c3ccccc32)N1c1cccc(C(F)(F)F)c1 (stereo not given)	x	-77*	x	-1%	4%[46.1 µM]	x
O=C(c1ccco1)N1CCN(CC(O)COc2ccc3oc4ccccc4c3c2)CC1 (stereo not given)	-14%	u	13µM*	x	u	0%
Cc1cc(C)c[n+](CC(=O)c2ccc(NC(=O)c3ccccc3)cc2)c1	14%[46.1 µM]	-32	-1%	2%	-2%	0%
CC(=O)N1CCc2c(sc3c2c(=O)n(-c2cc(Cl)ccc2C)c(=O)n3C)C1	24%[46.1 µM]	1	x	-5%	x	x
COc1ccc(OCCN2CCC(C(=O)NC(c3ccccc3)c3ccc4ccccc4n3)CC2)cc1 (stereo not given)	x	x	x	-4%	x	x
CCOC(=O)c1nn(-c2cccc(OC)c2)c2nc(Nc3ccccc3)cc(=O)n12	16%	22	11µM*	-29%	-7%	4%
CCC(C)(C)NC(=O)C(c1ccc(F)cc1)N(Cc1cccc(OC)c1)C(=O)c1cnccn1 (stereo not given)	15%[46.1 µM]	-32	7%	9%	-3%[46.1 µM]	0%
SMILES	MARV entry inh	HCMV inh	HCV inh	FMDV antiviral	LASV entry inh	SARS PLpro yeast
Cc1ccccc1-c1nnc(CN2CCN(c3cccc(C)c3C)CC2)o1	7%[46.1 µM]	-5	x	2%	22%[46.1 µM]	x
COCCCNC(=S)N1CCN(Cc2ccc3c(c2)OCO3)CC1	x	-103*	10%	-18%	x	1%
COc1ccc(-c2cc(C(=O)NCCc3ccccc3)c3c(-c4ccc(Cl)cc4)[nH]nc3n2)cc1	x	-98*	x	-13%	-13%[46.1 µM]	x
CCCc1nn(C)c2c1[C@@H](c1cccnc1)C(C#N)=C(N)O2	-4%	x	x	x	x	x
Cc1ccc(C(=O)Nc2cc3ccccc3oc2=O)cc1	u	-67*	-16%	2µM*	2.8µM*	-3%
O=C(NC1CCN(C(=O)N2c3ccccc3Sc3ccccc32)CC1)c1ccccc1Cl	16µM*	-37	-10%	x	-15%	-18%
COc1ccc2ccccc2c1CN1CCOc2ccc(CN3CCN(CCO)CC3)cc2C1	x	x	x	-5%	x	x
O=C(CC(C(=O)O)C1CCCO1)NCc1ccccc1 (stereo not given)	16%	-101*	5%	-9%	-1%	1%
CCOc1ccc(CCNS(=O)(=O)c2cc(Br)cc3c2N(C(C)=O)CC3)cc1OCC	x	1	x	38%	6%[46.1 µM]	x
O=C(Nc1cccnc1)c1ccco1	-4%	-82*	19%	x	2%	8%
COc1ccc(OCCN2C(=O)c3ccccc3C2=O)cc1	2%[46.1 µM]	5	-3%	53%	29%	-4%
CCOC(=O)c1cnc2ccc(C)cc2c1Sc1ccccc1	28%	u	u	13%	15%	-20%
CN(C)S(=O)(=O)c1ccc(C(=O)Nc2ccccc2[N+](=O)[O-])cc1	0%	-65*	2%	-24%	-2%	-7%
Cc1ccc(OCC(=O)N2CCN(Cc3ccc4c(c3)OCO4)CC2)cc1	-5%[46.1 µM]	-15	-6%	u	u	0%
Cc1cc(C2=NNC(=NC3CC3)SC2)c(C)n1Cc1ccco1	u	-98*	u	3.2µM*	u	10µM*
Cc1ccc(Cn2c(NCCc3ccccc3)nc3c2c(=O)n(C)c(=O)n3C)cc1	u	-69*	4µM*	16µM*	u	-2%
COc1ccc(CNC(=O)c2cc3c(=O)n(Cc4cccs4)ccc3nc2C)cc1	x	-3	x	10%	-26%[46.1 µM]	x
CN1/C(=C\C(=O)C[n+]2cccc(Br)c2)C(C)(C)c2ccccc21	-1%	-83*	-25%	u	u	-1%
O=C(Nc1ccc(S(=O)(=O)N2CCOCC2)cc1)c1ccc(CN2CCc3ccccc3C2)cc1	2.5µM*	x	u	u	10µM*	0%
O=C(O)C(Cc1ccc2c(c1)oc1ccccc12)NCP(=O)(O)O (stereo not given)	x	x	x	6%	x	x
Cc1ccccc1CNC(=O)C(=O)NCC(c1ccc2c(c1)OCO2)N1CCOCC1 (stereo not given)	x	-4	x	-3%	-2%[46.1 µM]	x
